ALDH1A1 block: qHTS Assay for Inhibitors of Aldehyde Dehydrogenase 1 (ALDH1A1); Aldehyde dehydrogenase 1A1 (Homo sapiens), P00352; Purified ALDH1A1, NADH fluorescence, propionaldehyde substrate; Potency, µM (doses to about 75.3 µM), hits mostly inhibitors; hit rate 7.3% among 220,000; active = well fitted inhibition curve with a large enough effect, not every such curve was filed as active; inconclusive = small, poorly fitted or top-dose-only effect, or another doubt; inactive = no such curve, though single readings can be large or run the other way
PNC inhibitor: High Content Assay for Compounds that inhibit the Assembly of the Perinucleolar Compartment | PC3M PTB-GFP, PNC prevalence imaging, 16 h; hits give low values | activity change (PNC), negative = inhibition, % at 10 µM | hit rate 3.1% among 140,000 | AID 2417, 2010;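 active = readout at or below -70, meaning at least 70% loss of cells showing the perinucleolar compartment, a nuclear body marking cancer cells; inconclusive = readout between -30 and a set limit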
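Read-out is percentage of cells bearing a perinucleolar compartment, from automated 20x imaging of fixed, Hoechst-stained PC3M PTB-GFP cells. Cells were seeded 4 h, then exposed 16 h to compound (23 nl of library stock) in duplicate plates.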
GLA inh pH 4.5: qHTS Assay for Inhibitors of Human alpha-Galactosidase at pH 4.5. Alpha-galactosidase A (Homo sapiens), P06280. purified enzyme, 4-MU-alpha-Gal fluorescence, pH 4.5. activity change, negative = inhibition, % at 105 µM. 230,000 tested, under 10 active. AID 1467, 2008
HPGD inh: qHTS Assay for Inhibitors of HPGD (15-Hydroxyprostaglandin Dehydrogenase); 15-hydroxyprostaglandin dehydrogenase [NAD(+)] (Homo sapiens), P15428; purified HPGD, NADH fluorescence kinetic, PGE2 substrate; Potency, µM, hits mostly inhibitors; hit rate 4.3% among 150,000; active = well fitted inhibition curve with a large enough effect, not every such curve was filed as active; inconclusive = small, poorly fitted or top-dose-only effect, or another doubt; inactive = no such curve, though single readings can be large or run the other way
Target sequence (P15428 whole entry, looked up): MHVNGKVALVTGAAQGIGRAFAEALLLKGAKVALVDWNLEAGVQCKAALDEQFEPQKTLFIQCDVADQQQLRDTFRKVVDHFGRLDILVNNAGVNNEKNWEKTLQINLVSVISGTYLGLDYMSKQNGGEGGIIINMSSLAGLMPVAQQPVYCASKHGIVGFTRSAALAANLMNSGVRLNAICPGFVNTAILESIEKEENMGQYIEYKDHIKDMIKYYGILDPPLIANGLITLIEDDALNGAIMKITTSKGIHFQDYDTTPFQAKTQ
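NADH formation kinetics: reaction with 30 uM PGE2 and 1 mM NAD+ (final), 20 nM enzyme, Tris-HCl pH 8 with Tween 20, after 15 min compound preincubation at room temperature. Fluorescence change, last versus first of five reads.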
GLA spleen mod: qHTS Assay for Inhibitors and Activators of Human alpha-Galactosidase From Spleen Homogenate; Alpha-galactosidase A (Homo sapiens), P06280; human spleen homogenate, 4MU-alpha-Gal fluorescence, 40 min; Potency, µM (series often up to 80 µM), usual class: inhibitors; hit rate 0.008% among 240,000; AID 2107, 2009
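Fluorogenic readout (Ex 365/Em 440 nm) of 4-methylumbelliferone released from 1 mM 4-MU-alpha-galactoside by spleen homogenate, 40 min at 37C, pH 5.0. Data normalized to no-enzyme and enzyme controls; Hill-equation AC50 from compound titrations.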
ALOX12 inhib: qHTS Assay for Inhibitors of 12-hLO (12-human lipoxygenase) | Polyunsaturated fatty acid lipoxygenase ALOX12 (Homo sapiens), P18054 | Potency, µM (series often up to 57.1 µM), most hits filed as inhibitors | hit rate 0.12% among 150,000 | AID 1452, 2008 | purified 12-hLO, xylenol orange hydroperoxide absorbance; also: nearly all actives have a fitted effect of over 55% in size
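Xylenol orange chromogenic assay: hydroperoxide from 12hLO oxidises Fe(II), giving red-shifted Fe(III)-XO absorbance. Conditions: 150 nM enzyme, 40 uM arachidonic acid, 25 mM Hepes pH 7.0, 0.01% Triton X-100, 30 min, room temperature.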
Numbers stand for hits; n = inactive; u = inconclusive; x = no result shown; [ ] = dose if it differs, or a comment. In the library only some 10% were active in any assay of this set; here they are far more common. Unless noted, calls follow the shape of the dose curve; as a rule, active = well fitted curve in the direction sought with a large enough effect; inconclusive = small, poorly fitted or top-dose-only effect, or another doubt; inactive = no such curve, though single readings can be large; an effect the other way counts as inactive or inconclusive.

SMILES | ALDH1A1 block | PNC inhibitor | GLA inh pH 4.5 | HPGD inh | GLA spleen mod | ALOX12 inhib
CC(=O)c1ccsc1-c1c(C)cc2oc(=O)cc(-c3ccccc3)c2c1C | u | x | n | 40µM | n | n[0.00818 µM]
CCOC(=O)N1CCN(C2CC(=O)N(c3ccccc3)C2=O)CC1 (configuration not stated) | n | n | n | n | n | n
Oc1c(Cl)cccc1C=Nc1cc(C(F)(F)F)ccc1N1CCCC1 | n | n | n | 16µM | n | n
CCOC(=O)CNS(=O)(=O)c1ccc(C(=O)O)cc1 | n | n | n | n | n | n
CC1=NN(C(N)=S)C(=O)C1N=Nc1ccccc1 (configuration not stated) | 22µM | x | n | x | n | x
CNC(=S)NNS(=O)(=O)c1ccc(OC)cc1OC | n | x | n | x | n | x
O=C(N/N=C/c1cc(Cl)cc([N+](=O)[O-])c1O)C1CC1 | u | x | n | x | n | x
N=C1/C(=C\c2coc3ccc(O)cc3c2=O)C(=O)N=C2SC=CN12 | 15.8µM | x | n | x | n | x
COC(=O)C(C)NC(=O)c1ccc(C(C)(C)C)cc1 (configuration not stated) | n | u | n | n | n | n
COc1ccc(S(=O)(=O)Nc2ccc(S(=O)(=O)N(C)C)cc2)cc1[N+](=O)[O-] | 13µM | n | n | n | n | n
Cc1ccccc1NC(=S)Nc1cccc2cnccc12 | u | x | n | x | n | x
O=C(CSc1nnc(CCCN2C(=O)c3cccc4cccc(c34)C2=O)n1-c1ccccc1)N1CCN(CCO)CC1 | u | n | n | u | n | n
Cc1ccsc1C1C(C#N)=C(N)N(N(C)C)C2=C1C(=O)CCC2 (configuration not stated) | 14µM | x | n | x | n | x
O=c1c2ccccc2nnn1CSc1ccc2ccccc2n1 | n | -104 | n | n | n | n
CC/C(=N/O)c1cnnc(SC)n1 | n | n | n | n | n | n
CCOc1cc(N2CCOCC2)c(OCC)cc1NC(=O)CN1CCCC1 | u | u | n | n | n | n
O=C(CS(=O)(=O)c1ccccc1)c1ccc2c(c1)OCCO2 | u | u | x | u | n | n
CCCCCCCCC | n | x | x | n | n | n
O=C(COC(=O)C12CC3CC(CC(O)(C3)C1)C2)NCCc1ccc(Cl)cc1 | n | x | n | x | n | x
Oc1ccc(/C=N/N(Cc2ccccc2)c2ccccc2)c(O)c1O | 10µM | x | n | x | n | x
CCn1c(SCC(=O)c2ccc(C)cc2)nnc1-c1ccncc1 | u | n | n | 31.6µM | n | n
CSc1cccc(NC(=O)/C=C/c2ccccc2)c1 | n | n | x | n | n | n
CCOC(=O)c1cnc2ccc(C)cc2c1OCc1cc(F)cc(F)c1 | 14µM | n | n | n | n | n
CCSc1nc2ccccc2c(=O)n1Cc1ccc(F)cc1 | n | x | n[21.1 µM] | x | n | x
CCCCCNC(=O)c1ccccc1SC | n | n | n | 14µM | n | n

High-throughput results: PubChem, National Center for Advancing Translational Sciences (NCATS)
